Pol beta inh: qHTS Assay for Inhibitors of DNA Polymerase Beta; AID 485314, 2010; P06746; 340,000 tested, 1.3% active; Potency, µM (doses to about 114 µM), most hits filed as inhibitors; Pol beta primer extension/strand displacement, fluorescence kinetic
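Pol beta (10 nM) was preincubated with compound for 15 min at room temperature. The reaction was then started with 50 nM substrate and read immediately and after a further 10 min at room temperature.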
POLK inh: qHTS for Inhibitors of Polymerase Kappa | DNA polymerase kappa (Homo sapiens), Q9UBT6 | AID 588579, 2011 | purified Pol kappa, fluorescent DNA synthesis assay, 10 min | Potency, µM (series often up to 107 µM), usual class: inhibitors | 400,000 tested, 0.53% active
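50 nM final substrate added after 15 min RT preincubation of 10 nM Pol kappa with compound; fluorescence read at 0 and 10 min.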
Pol iota inh: qHTS for Inhibitors of Polymerase Iota; Pol iota fluorescent replication assay, 10 min; Potency, µM (series often up to 115 µM), hits mostly inhibitors; 390,000 tested, 1% active; AID 588590, 2011
Target sequence (Q9UNA4 whole entry, looked up): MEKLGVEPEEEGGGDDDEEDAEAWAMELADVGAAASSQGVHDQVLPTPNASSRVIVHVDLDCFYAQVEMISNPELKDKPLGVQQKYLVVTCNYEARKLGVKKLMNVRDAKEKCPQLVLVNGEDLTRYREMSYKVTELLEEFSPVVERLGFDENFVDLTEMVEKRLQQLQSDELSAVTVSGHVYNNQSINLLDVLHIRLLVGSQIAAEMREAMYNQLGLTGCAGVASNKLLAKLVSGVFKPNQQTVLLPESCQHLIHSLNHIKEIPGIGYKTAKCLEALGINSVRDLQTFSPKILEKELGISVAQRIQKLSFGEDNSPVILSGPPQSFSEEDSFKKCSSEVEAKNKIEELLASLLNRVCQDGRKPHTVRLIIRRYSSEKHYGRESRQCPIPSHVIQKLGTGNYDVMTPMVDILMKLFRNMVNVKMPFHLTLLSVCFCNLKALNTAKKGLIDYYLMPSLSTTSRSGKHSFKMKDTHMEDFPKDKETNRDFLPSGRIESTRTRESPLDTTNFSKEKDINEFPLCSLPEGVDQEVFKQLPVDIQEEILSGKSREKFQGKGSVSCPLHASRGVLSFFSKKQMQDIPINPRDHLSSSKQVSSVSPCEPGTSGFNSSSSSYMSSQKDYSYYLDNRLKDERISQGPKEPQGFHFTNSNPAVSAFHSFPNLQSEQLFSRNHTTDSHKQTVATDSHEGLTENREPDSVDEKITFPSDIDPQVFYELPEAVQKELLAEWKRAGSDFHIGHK
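Pol iota at 10 nM preincubated 15 min with compounds at room temperature; reaction started with fluorescent substrate, 50 nM final. Fluorescence read kinetically at 0 and 10 min; buffer-only wells as negative control.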
Pol eta inh: qHTS for Inhibitors of Polymerase Eta; AID 588591, 2011; recombinant Pol eta, fluorescent DNA replication assay; 390,000 tested, 1.2% active; Potency, µM (highest dose often 114 µM), usual class: inhibitors; DNA polymerase eta (Homo sapiens), Q9Y253
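Pol eta (10 nM) was preincubated with compounds for 15 min at room temperature, after which fluorescent replication substrate (50 nM final) was added to start the reaction. Fluorescence was read kinetically at 0 and 10 min.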
WRN helicase inh: qHTS for Inhibitors of WRN Helicase | 360,000 tested, 0.46% active | WRN helicase unwinding, fluorescent forked duplex, kinetic | Potency, µM (highest dose often 114 µM), hits mostly inhibitors; also: nearly all actives have a fitted effect of over 55% in size
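Enzyme (20 nM final) and test compound sit together 15 min at room temperature before substrate addition. Substrate is a single-forked duplex oligonucleotide (100 nM) labelled with fluorophore and quencher, with 2 mM ATP; helicase unwinding raises red fluorescence, read kinetically.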
PI5P4Ka inh: qHTS for Inhibitors of phosphatidylinositol 5-phosphate 4-kinase (PI5P4K); Phosphatidylinositol 5-phosphate 4-kinase type-2 alpha (Homo sapiens), P48426; PI5P4Kalpha enzyme, ADP-Glo luminescence, 60 min; active compounds read low; max response, %; 330,000 tested, 1.2% active; AID 652105, 2013; active = max response of -50% or lower; inconclusive = between -30% and -50%; inactive = -30% or higher; also: value at the top dose of about 77 µM
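ADP-Glo luminescence end-point after a 60 min room-temperature kinase reaction. PI5P4Kalpha and substrate in HEPES pH 7.4 buffer with EGTA, 0.1% CHAPS and 5% DMSO; ATP at 5 microM final.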
Numbers stand for hits; [ ] = dose if it differs, or a comment. In the library only some 2.8% were active in any assay of this set; here they are far more common. Unless noted, calls follow the shape of the dose curve; as a rule, active = well fitted curve in the direction sought with a large enough effect; inconclusive = small, poorly fitted or top-dose-only effect, or another doubt; inactive = no such curve, though single readings can be large; an effect the other way counts as inactive or inconclusive.

C/C=C/C=C/C(=O)N1CC2(CC(c3cccc(NC(=O)CCCCC)c3)=NO2)C[C@H]1C(N)=O (stereo partly drawn) was read as Pol beta inh inactive, POLK inh inactive, Pol iota inh inconclusive, Pol eta inh inconclusive, WRN helicase inh inactive and PI5P4Ka inh -75.7.
CC(C)CC(=O)Nc1ccc(C(=O)NNC(=O)C(c2ccccc2)c2ccccc2)cc1 was read as Pol beta inh inactive, POLK inh inactive, Pol iota inh inactive, Pol eta inh inactive and WRN helicase inh inactive.
For O=C(CN1C(=O)C2CC=CCC2C1=O)Nc1ccc(Br)cc1 (stereo not drawn) the results were Pol beta inh inactive, POLK inh inactive, Pol iota inh inactive, Pol eta inh inactive, WRN helicase inh inactive and PI5P4Ka inh inactive.
`Cc1cc(C)cc(C(=O)Nc2ccc(-c3nc4ncccc4o3)cc2)c1` gave Pol beta inh 14µM, POLK inh inactive, Pol iota inh inactive and Pol eta inh inconclusive.
For CCN(C(=O)CN1CCCCCC1)c1c(N)n(Cc2ccccc2)c(=O)[nH]c1=O the results were POLK inh inactive, Pol iota inh inactive, Pol eta inh inactive, WRN helicase inh inactive and PI5P4Ka inh inactive.
For O=[N+]([O-])c1ccc(O)c(/C=N/Nc2ncnc3c2cnn3-c2ccccc2)c1 the results were Pol beta inh inactive, POLK inh inactive, Pol iota inh inactive, Pol eta inh inactive, WRN helicase inh inactive and PI5P4Ka inh -75.
For CCC(=O)c1ccc(OCC(=O)Nc2nc(C)cs2)cc1 the results were POLK inh inactive, Pol iota inh inactive, Pol eta inh inactive, WRN helicase inh inactive and PI5P4Ka inh inactive.
`C/C=C\C(=O)Nc1cccc(C2=NOC3(C2)C[C@H](C(N)=O)N(C(=O)/C=C/CC)C3)c1` (stereo partly drawn) gave Pol beta inh inactive, POLK inh inactive, Pol iota inh inactive, Pol eta inh inactive, WRN helicase inh inactive and PI5P4Ka inh inactive.
`COc1ccccc1/C=C/C(=O)NCC(=O)N/N=C(/C)c1ccc(Cl)cc1` gave Pol beta inh inactive, POLK inh inactive, Pol iota inh inactive, Pol eta inh inactive, WRN helicase inh inactive and PI5P4Ka inh inactive.
Screening CCC(=O)Nc1cc2c3c(c1)CCN3C(=O)CC2 returned Pol beta inh inactive, POLK inh 79µM, Pol iota inh inconclusive, Pol eta inh inactive, WRN helicase inh inactive and PI5P4Ka inh inactive.
Screening CC(C)c1nn2c(=O)cc(COC(=O)c3ccc(NC(=O)C4CCCCC4)cc3)nc2s1 returned Pol beta inh inactive, POLK inh inactive, Pol iota inh inactive and Pol eta inh 79µM.
For CCOC(=O)N1CCC(N2Cc3cccc(C(=O)NCc4ccc5c(c4)OCO5)c3C2=O)CC1 the results were Pol beta inh 25.1µM, POLK inh inactive, Pol iota inh 44.7µM, Pol eta inh inconclusive, WRN helicase inh inactive and PI5P4Ka inh inactive.
For S=C(NCCCN1CCN(CCCNC(=S)NC2CCCCC2)CC1)NC1CCCCC1 the results were POLK inh inactive, Pol iota inh inactive, Pol eta inh inactive, WRN helicase inh inactive and PI5P4Ka inh inactive.
`O=C1OCCC1Sc1nc2ccccc2c(=O)n1-c1ccc(F)cc1` (stereo not drawn) gave Pol beta inh inactive, POLK inh inactive, Pol iota inh inactive, Pol eta inh inactive, WRN helicase inh inactive and PI5P4Ka inh inactive.
Screening O=[N+]([O-])c1ccc2nc(NS(=O)(=O)c3ccc(F)cc3)sc2c1 returned Pol beta inh inactive, POLK inh inactive, Pol iota inh inactive, Pol eta inh inactive, WRN helicase inh inconclusive and PI5P4Ka inh inconclusive.
For CCOCCc1nn2c(=O)cc(COC(=O)c3ccccc3NC(=O)c3cccs3)nc2s1 the results were Pol beta inh inactive, POLK inh inactive, Pol iota inh inactive and Pol eta inh inactive.
`O=C(O)c1ccc(N2CCc3ccccc32)c([N+](=O)[O-])c1` gave Pol beta inh inactive, POLK inh inactive, Pol iota inh inactive, Pol eta inh inactive, WRN helicase inh inactive and PI5P4Ka inh -79.
Screening COc1cccc(C2Nc3ccccc3-c3nnc(SCc4ccccc4)nc3O2)c1OC (stereo not drawn) returned Pol beta inh inactive, POLK inh inactive, Pol iota inh inactive and Pol eta inh inconclusive.
Screening Cc1c(NC(=S)N/N=C/c2cc([N+](=O)[O-])ccc2O)c(=O)n(-c2ccccc2)n1C returned Pol beta inh inactive, POLK inh inactive, Pol iota inh inactive, Pol eta inh inactive, WRN helicase inh inactive and PI5P4Ka inh -61.
Screening CCC(=O)Nc1ccc(C(=O)NNC(=O)C(c2ccccc2)c2ccccc2)cc1 returned Pol beta inh 45µM, POLK inh inactive, Pol iota inh inactive, Pol eta inh inconclusive, WRN helicase inh inactive and PI5P4Ka inh inactive.
CCN1C(=O)c2ccccc2S(=O)c2ccc(C(=O)N3CCN(c4cc(Cl)ccc4C)CC3)cc21 (stereo not drawn) was read as Pol beta inh inactive, POLK inh inactive, Pol iota inh inactive and Pol eta inh inactive.
For O=c1[nH]/c(=C/c2ccc3c(c2)OCO3)c(=O)[nH]/c1=C\c1ccc2c(c1)OCO2 the results were POLK inh inactive and Pol iota inh inactive.
For CC(C)=CCc1c(O)cc(O)c2c1OC(c1ccc(O)cc1)CC2=O (stereo not drawn) the results were POLK inh inactive, Pol iota inh inactive, Pol eta inh inactive, WRN helicase inh inactive and PI5P4Ka inh -63.2.
O=C(O)CSc1ncnc2scc(-c3ccc(Br)cc3)c12 was read as Pol beta inh inactive, POLK inh inactive, Pol iota inh inactive, Pol eta inh inactive, WRN helicase inh inactive and PI5P4Ka inh -66.
Screening O=C(COc1ccc(Cl)cc1Cl)Nc1cccc(-c2ccc(N3CCOCC3)nn2)c1 returned POLK inh inactive, Pol iota inh inactive, Pol eta inh inactive, WRN helicase inh inactive and PI5P4Ka inh inactive.
For C/C=C\C=C\C(=O)Nc1cccc(C2=NOC3(C2)C[C@@H](C(N)=O)N(C(=O)C(c2ccccc2)c2ccccc2)C3)c1 (stereo partly drawn) the results were Pol beta inh inactive, POLK inh inactive, Pol iota inh inconclusive, Pol eta inh inactive, WRN helicase inh inactive and PI5P4Ka inh -65.4.
For CCC(c1ccc(O)c(O)c1)C(CC)c1ccc(O)c(O)c1 (stereo not drawn) the results were POLK inh 50µM, Pol iota inh 18µM, Pol eta inh 79µM, WRN helicase inh inconclusive and PI5P4Ka inh inactive.
Screening Cc1c2cc[n+](CCN3CCCCC3)cc2c(C)c2c1[nH]c1ccc(O)cc12 returned POLK inh 35.5µM, Pol iota inh 25.1µM, Pol eta inh 2.82µM, WRN helicase inh 28.2µM and PI5P4Ka inh inconclusive.
For CC(CCC(C)[n+]1cccc(C#N)c1)[n+]1cccc(C#N)c1 (stereo not drawn) the results were POLK inh inactive and Pol iota inh inconclusive.
For CCOC(=O)Cc1cc(=O)c2c(=O)n(-c3ccccc3)[nH]c2[nH]1 the results were Pol beta inh inactive, POLK inh 22.4µM, Pol iota inh 22.4µM, Pol eta inh inactive, WRN helicase inh inactive and PI5P4Ka inh inactive.
COC(CNC(=O)c1cccnc1)OC was read as Pol beta inh inactive, POLK inh inactive, Pol iota inh inactive, Pol eta inh inactive, WRN helicase inh inactive and PI5P4Ka inh inactive.
